Data from PubChem BioAssay AID602440 (Sanford-Burnham Center for Chemical Genomics, 2012).
Screen size: about 360,000 compounds; about 2,300 (0.64%) were called active. Many of the other results were omitted from the sample, so actives are more common in it than they were. A number with no mark means an inactive call. No stated cut-off is given here; in the data, active means inhibition mostly above about 40% (no sharp cut-off); inactive means mostly below about 27%.

Molecular target: Sentrin-specific protease 8 (Homo sapiens) (UniProt Q96LD8)
Sequence (Q96LD8 whole entry, looked up): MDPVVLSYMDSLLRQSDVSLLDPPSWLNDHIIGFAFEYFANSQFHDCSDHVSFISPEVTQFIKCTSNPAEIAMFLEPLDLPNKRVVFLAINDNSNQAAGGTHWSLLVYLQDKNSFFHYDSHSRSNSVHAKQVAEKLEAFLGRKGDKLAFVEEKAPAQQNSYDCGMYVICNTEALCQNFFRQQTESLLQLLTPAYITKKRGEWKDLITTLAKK
Experiment: blockers of SENP8 deneddylase activity – biochemical, fluorescence, Nedd8 protein substrate, uHTS, primary screen (AID 602440)
Settings: recombinant SENP8, Nedd8 substrate fluorescence; at 20 µM; stronger effect = higher value

SMILES | inhibition
Cc1ccccc1C(=O)NNC(=O)CN1C(=O)c2ccccc2C1=O | 21.1%
COc1cccc(NC(=O)CN(C)CC(=O)c2c(N)n(Cc3ccccc3)c(=O)n(C)c2=O)c1 | 0.5%
C/C=N/NC(=O)CCCC(=O)N/N=C/C | 6.6%
COc1ccc(C(C(=O)NC2CCCCC2)N(C(=O)Cc2c[nH]c3ccccc23)c2ccccc2)cc1OC (configuration not stated) | -12.6%
CC(C)CC(=O)N=C1SC2CS(=O)(=O)CC2N1CCc1ccccc1 (configuration not stated) | 42% (active)
O=C(Cn1ccc(=O)[nH]c1=O)Nc1ccc(C(=O)O)c(O)c1 | 7.9%
Cc1cccc(C)c1NC(=O)C(c1cccc2ccccc12)n1c(=O)c(-c2ccco2)nc2ccccc21 (configuration not stated) | -458%
Clc1ccc(C2[C@H]3CN(CC4CCCCC4)[C@H](c4ccccc4)C34CC2(c2cccnc2)C4)cn1 (some centres not stated) | 7.6%
CCOC(=O)/C(=N\Nc1ccccc1[N+](=O)[O-])c1csc(Nc2ccccc2)n1 | 52.3% (active)
CCCN=C1NC(=O)C(CC(=O)NCCc2ccc(OC)c(OC)c2)S1 (configuration not stated) | 16.5%
CCCCNC(=O)C(C)N(CCN(C)C)C(=O)CCCN1C(=O)NC(c2ccc(Cl)cc2)C(C(=O)OCc2ccccc2)=C1C (configuration not stated) | 12.8%
O=[N+]([O-])c1ccc(N2CCSCC2)cc1O | 57% (active)
COc1ccc(S(=O)(=O)Nc2ccc3cn[nH]c3c2)cc1[N+](=O)[O-] | 45.4% (active)
CN(CCc1ccccn1)C(=O)CCC1CCCN(Cc2ccccc2OC(F)F)C1 (configuration not stated) | 29.2%
Cc1cc2c(C)nc(N/N=C/c3ccccc3)nc2o1 | -29.4%
CCOC(=O)c1ccc(COC(=O)CCc2nc(-c3ccccc3)c(-c3ccccc3)o2)cc1 | -13.2%
CCOC(=O)c1c(C)[nH]c2c1-c1ccccc1C(=O)C2=O | 121% (active)
Cc1cc(C)nc(SCc2nnc(SCC(=O)OC3CCCCC3)o2)n1 | 6.5%
CC1CCN(c2ccc(C(=O)NCc3ccc4c(c3)OCO4)cc2[N+](=O)[O-])CC1 | 20.8%
CC(C)C[C@H](NC(=O)N1CC(=O)Nc2ccccc21)C(=O)N[C@H](Cc1ccccc1)C(=O)O | 28.1%
COc1cccc(CC2(CO)CCCN(Cc3ccc(OC(F)F)cc3)C2)c1 (configuration not stated) | 10.3%
Cc1nc2ccccc2c(=O)n1-c1ccc(NS(=O)(=O)c2ccc(F)cc2F)cc1 | 5.4%
COc1ccc(C(=O)NN2C(=O)C3C(c4ccccc4)C=CC(c4ccccc4)C3C2=O)cc1 (configuration not stated) | 7%

SMILES | inhibition
CCOc1ccc(C(=O)CCN2CCOCC2)cc1 | 5.4%
CN(C)c1nc(N)nc(Cn2nnc(-c3ccc(C(F)(F)F)cc3)n2)n1 | 17.2%
Cc1ccc(NC(=O)CN(C)C(=O)c2cccc(S(=O)(=O)N3CCCC3)c2)cc1 | 18.7%
COc1cc(N2CCCC2)c(OC)cc1/C=C(/C#N)c1cccc(Br)c1 | 75.3% (active)
Cc1cc(C)nc(N/N=C/c2ccc([N+](=O)[O-])o2)n1 | 45.8% (active)
Cc1cc(C)nc(N2C(=O)CC(Cc3ccccc3)C2=O)n1 (configuration not stated) | 2.8%
COC(=O)c1ccccc1NC(=O)c1cncc(Br)c1 | 3.1%
CC(C)(C)NC(=O)NC(=O)COC(=O)C1(C)CC1(Cl)Cl (configuration not stated) | 12.9%
CCN(CC)S(=O)(=O)c1ccc2c3c(cccc13)C(=O)S2 | -49.2%
Cc1ccc2c(Cl)c(C(=O)Nc3nn[nH]n3)sc2c1 | -0.2%
Nc1ccc2[nH]c(=S)sc2c1 | -81.4%
CC1CCCC(N2CCN(C(=O)c3ccc(F)cc3)CC2)C1 (configuration not stated) | 7.2%
Cc1ccc(Nc2nc(CSc3nnc(-c4ccncc4)n3-c3ccccc3C)cs2)cc1 | 11.2%
CCOC(=O)N1CCN(c2c(NCCCN3CCCC(C)C3)c(=O)c2=O)CC1 (configuration not stated) | 21.3%
CCn1c(CNC(=O)c2cc(OC)c(OC)c(OC)c2)cc2cc(C)ccc21 | -19.2%
CCN(C(=O)COc1cccnc1[N+](=O)[O-])C1CCS(=O)(=O)C1 (configuration not stated) | 11.8%
O=C(NCCNc1ccccc1[N+](=O)[O-])c1ccccc1F | 19.2%
CCCc1cc(=O)[nH]c(SCC(=O)c2c(N)n(CC(C)C)c(=O)n(C)c2=O)n1 | 2.3%
COc1ccc(-c2[nH][nH]c(=O)c2NC(=O)c2ccc([N+](=O)[O-])cc2)cc1 | 60.2% (active)
N#Cc1c(N)nc2c3c(sc(=N)c2c1N)NC(=O)CC3c1ccccc1Cl (configuration not stated) | -174%
O=C(NCCCN1CCN(c2ccc(F)cc2)CC1)Nc1ccc([N+](=O)[O-])cc1 | 44.8% (active)
O=C1Nc2ccc([N+](=O)[O-])cc2C1=Nc1cccc(CO)c1 | 65.6% (active)
O=C(NCCC1CCCCN1S(=O)(=O)c1ccccc1)C(=O)NCC1CCCO1 (configuration not stated) | 7.7%

SMILES | inhibition
CC(C)C(NC(=O)c1c(F)cccc1F)C(=O)NCc1ccncc1 (configuration not stated) | -7.7%
CCCc1nc(SCC(=O)Nc2ccccc2OC)c2c(=O)n(C)c(=O)n(C)c2n1 | 10.5%
COc1ccc(NC(=O)CN(C)C(=O)c2ccc(NC3CC3)c([N+](=O)[O-])c2)cc1 | 33.7%
COCCNc1nc(-n2nc(C)cc2C)nc2sc3c(c12)CCCC3 | -415%
Nc1ccc2nc3c(=O)[nH]c(=S)[nH]c3nc2c1 | 46.9% (active)
CCc1ccc(C(=O)NC(=S)Nc2ccccc2N2CCOCC2)cc1 | 30.3%
CCN(CC)S(=O)(=O)c1ccc(N2CCOCC2)c(NC(=O)C2CSC3(C)CCC(=O)N23)c1 (configuration not stated) | -11.2%
O=C1CC(Cc2ccc(Cl)cc2)C(=O)N1c1cc(Cl)ccn1 (configuration not stated) | 9.6%
Cc1ccc(S(=O)(=O)n2oc(=O)c(C3CCCCC3)c2N)cc1 | 7.6%
CCOC(=O)N1CCC(Nc2c(NCCCN3CCN(c4ccc(OC)cc4)CC3)c(=O)c2=O)CC1 | 63.9% (active)
CCOc1ccc(NC(=O)c2cccc3c2C(=O)N(CC2CCCO2)C3)cc1 (configuration not stated) | 5.6%
c1coc(-c2nc3nc4ccccc4n3nc2-c2ccco2)c1 | 106% (active)
COC(=O)C1=C(C(=O)c2ccc(C)cc2)C(c2ccccc2)n2nnnc2N1 (configuration not stated) | 44.3% (active)
O=C(N=C1SC2CS(=O)(=O)CC2N1Cc1ccccc1)c1ccccc1 (configuration not stated) | 13.8%
O=C(NCCCc1ccccc1)C1CCC(CNc2c(N3CCCCC3)c(=O)c2=O)CC1 (configuration not stated) | 23.4%
CN1CCN(/N=C2/C(=O)Nc3ccc([N+](=O)[O-])cc32)CC1 | 23.5%
CC(C(=O)NC1CCCC1)N1CCN(S(=O)(=O)c2ccccc2Cl)CC1 (configuration not stated) | 7.4%
O=C(Nc1ccc(C(=O)O)c(O)c1)c1ccccc1 | 43.3% (active)
CCC(C)[C@H](NC(=O)N1c2ccccc2NC(=O)[C@@H]1C(C)C)C(=O)N[C@@H](Cc1ccccc1)C(=O)O (some centres not stated) | 53.4% (active)
COc1ccc(Cc2nnc(SCC(=O)c3cccc([N+](=O)[O-])c3)n2C)cc1 | 10.4%
Cc1nc(C(=O)NCc2ccccc2)sc1C1(C)CC(c2cccnc2)=NO1 (configuration not stated) | 8.5%
CC1CCCC(NC(=O)c2cccc(N3CCCC3=O)c2)C1C (configuration not stated) | -12.1%
Nc1cccc(S(=O)(=O)Nc2ccc(SC(F)F)cc2)c1 | 5.2%

SMILES | inhibition
COc1ccc(Br)c(Cn2c(C)c(C(=O)NCc3cccs3)sc2=O)c1 | 3.5%
O=C(NCCOc1ccccc1)c1ccccc1F | 5.5%
O=C(CN1CCN(c2ccc(O)cc2)CC1)Nc1ccc(-c2ccccc2)cc1 | 23.2%
Cc1cccc(N(Cc2ccccc2)C(=O)c2ccccc2F)c1 | 10.3%
COc1ccc(C(=O)C(C)OC(=O)c2cccc(S(=O)(=O)Nc3c(C)n(C)n(-c4ccccc4)c3=O)c2)cc1 (configuration not stated) | 5.8%
Cc1cc(C)cc(OCC(=O)Nc2ccc(N3CCOCC3)cc2N2CCOCC2)c1 | 17.3%
Cc1n[nH]c(C)c1S(=O)(=O)N1CCCC(C(=O)Nc2ccc(Br)cc2)C1 (configuration not stated) | 13.4%
COc1ccc(S(=O)(=O)N/N=C\c2ccc(OC)c(COc3ccc(C)cc3[N+](=O)[O-])c2)cc1 | 10.6%
CCN1CCC(O)(/C=C/c2ccc(C)cc2)C(C(=O)/C=C/c2ccc(C)cc2)C1 (configuration not stated) | 16.7%
O=C(CCN1C(=O)COc2ccccc21)NCCCN1CCN(c2ccc(F)cc2)CC1 | 12.7%
CCc1cccc(C)c1NC(=O)COC(=O)Cc1ccsc1 | -35.2%
Cc1ccc(N(C(=O)c2ccc(S(=O)(=O)N(C)C)cc2)C2C=CS(=O)(=O)C2)cc1 (configuration not stated) | 9.3%
Cc1cccc2nc(CNc3ccc(F)cc3)cn12 | -86.7%
CCCCNC(=S)N/N=C1\CCCCc2ccccc21 | 21.8%
CC(=O)Nc1ccc(OCCC[n+]2cccc(C(=O)[O-])c2)cc1 | 7.7%
COCCNC(=O)NC(=O)COC(=O)C1(c2ccc(Cl)cc2)CC1 | 6.8%
O=S(=O)(O)CCN1CCOCC1 | 24.3%
COC(=O)C1=C(C)N(C)C(=S)NC1c1cc(OC)ccc1OC (configuration not stated) | 10%
Cc1nc2nc(SCC(=O)c3ccccc3)[nH]c2cc1Br | 13.3%
CCN1C(=O)C(CC(=O)Nc2cc(C)ccc2C)SC1=Nc1ccc(S(N)(=O)=O)cc1 (configuration not stated) | 13.6%
CC(C)c1cc(Cn2c3ccccc3c(=O)n2C(C)Cn2cc(C3CC3)nn2)on1 (configuration not stated) | -395%
CC1=C/C(=N\OS(=O)(=O)c2ccccc2)C=CC1=O | 52.9% (active)
COc1cc(NC(=O)c2cc([N+](=O)[O-])ccc2Br)ccc1NC(=O)c1ccco1 | 32.3%
